Inconclusive results are not listed. Activity calls are given as the source filed them. Calls follow the shape of the dose curve; as a rule, active = well fitted cell-killing curve with a large enough effect; inconclusive = small, poorly fitted or top-dose-only effect, or effect the other way; inactive = flat fitted curve, though single readings scatter.
System: Hek293T
Assay: Primary qHTS to identify gynecologic anti-cancer compounds using libraries of approved drugs and bioactive compounds (AID 1345084); also: nearly all actives have a fitted effect of over 55% in size
Details: Gynecologic cancer cell panel viability, ATPlite luminescence, 48 h, control line for the selectivity index; series mostly up to 57.5 µM; activity change, negative = cytotoxicity: at the top concentration
Summary of the method: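 Luminescence from the ATPlite ATP-monitoring reagent indicates viable cell number; lower signal means cytotoxicity. Cells received compound 16 h after seeding and were exposed for 48 h across five concentrations.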
% is scaled to controls: 0 for no effect and ±100 for the full control effect.

| SMILES | activity change, negative = cytotoxicity |
| --- | --- |
| C/C=C(\C)C(=O)O[C@H]1[C@@H](O[C@]2(COC(=O)CC(C)C)O[C@H](COC(=O)C(C)CC)[C@@H](OC(C)=O)[C@@H]2O)O[C@H](COC(C)=O)[C@@H](O)[C@@H]1O (some centres not stated) | 16.9% [at 25.3 µM] (inactive) |
| C=C(C(=O)O)C1CC2=C(C)CCCC2(C)C[C@@H]1O (some centres not stated) | 10.4% (inactive) |
| O=C(NCc1ccc(F)cc1)C(=O)c1c[nH]c2ccccc12 | 1.58% (inactive) |
| C/C(=C\C=C\C(C)C1CCC2(C)C3CCC4C(C)(C)C(=O)CCC45CC35CCC12C)C(=O)O (configuration not stated) | 21.2% [at 25.3 µM] (inactive) |
| C/C(=C\CCC(C)CCO)C(=O)OC1(C)CCC2C(C(=O)O)=COC(OC3OC(CO)C(O)C(O)C3O)C21 (configuration not stated) | -29.8% [at 25.3 µM] (inactive) |
| CC(=O)O[C@@H]1[C@@H](OC(=O)/C=C/c2ccccc2)[C@@H](OC(C)=O)[C@H](O[C@H]2[C@@H]3C=CO[C@@H](O[C@@H]4O[C@H](CO)[C@@H](O)[C@H](O)[C@H]4O)[C@@H]3[C@@]3(CO)O[C@@H]23)O[C@H]1C | -1.49% [at 25.3 µM] (inactive) |
| CCN(CC)Cc1ccc(C(=O)N(CCc2ccccc2OC)[C@@H]2CCNC2)cc1 | -17.9% [at 25.3 µM] (inactive) |
| O=C1OCc2cc3cccc(O[C@@H]4O[C@H](CO)[C@@H](O)[C@H](O)[C@H]4O)c3c(O)c21 | 14% [at 38.5 µM] (inactive) |
| N#Cc1ccc(C(=O)N2CCC3(CC2)N=C(N)c2c(F)ccc(F)c2N3)cn1 | -0.995% (inactive) |
| CCCCc1ccc(C(=O)Nc2cc(-c3ccc(Cl)cc3)nn2-c2ccc(Cl)cc2)cc1 | 2.88% (inactive) |
| O=C(C(c1ccccc1)c1ccccc1)N1CCN(CC(O)COc2cccc3ncccc23)CC1 (configuration not stated) | 0.791% (inactive) |
| CC(C)c1cc2c(c(O)c1O)[C@@]13CCCC(C)(C)[C@@H]1[C@H](OC3=O)C2=O | 12.2% [at 38.5 µM] (inactive) |
